Reference: PMC4336329 (PLoS ONE, 2015)
In all, about 310,000 compounds went through this assay and about 14,000 (4.5%) showed an effect of 50% or more. Effects have a minus sign here. The sample holds strong results, similar compounds and a random draw of the others, so the mix is not that of the screen.

Biological target: human ether-à-go-go-related gene (hERG) potassium channel (human, UniProt Q12809)
Assay: primary screen, population patch clamp on CHO cells stably expressing hERG; higher = less effect of the substance
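Also: peak tail current of the secondary pulse compared with the same well before compound.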

Sequence of human ether-à-go-go-related gene (hERG) potassium channel (Q12809 whole entry, looked up): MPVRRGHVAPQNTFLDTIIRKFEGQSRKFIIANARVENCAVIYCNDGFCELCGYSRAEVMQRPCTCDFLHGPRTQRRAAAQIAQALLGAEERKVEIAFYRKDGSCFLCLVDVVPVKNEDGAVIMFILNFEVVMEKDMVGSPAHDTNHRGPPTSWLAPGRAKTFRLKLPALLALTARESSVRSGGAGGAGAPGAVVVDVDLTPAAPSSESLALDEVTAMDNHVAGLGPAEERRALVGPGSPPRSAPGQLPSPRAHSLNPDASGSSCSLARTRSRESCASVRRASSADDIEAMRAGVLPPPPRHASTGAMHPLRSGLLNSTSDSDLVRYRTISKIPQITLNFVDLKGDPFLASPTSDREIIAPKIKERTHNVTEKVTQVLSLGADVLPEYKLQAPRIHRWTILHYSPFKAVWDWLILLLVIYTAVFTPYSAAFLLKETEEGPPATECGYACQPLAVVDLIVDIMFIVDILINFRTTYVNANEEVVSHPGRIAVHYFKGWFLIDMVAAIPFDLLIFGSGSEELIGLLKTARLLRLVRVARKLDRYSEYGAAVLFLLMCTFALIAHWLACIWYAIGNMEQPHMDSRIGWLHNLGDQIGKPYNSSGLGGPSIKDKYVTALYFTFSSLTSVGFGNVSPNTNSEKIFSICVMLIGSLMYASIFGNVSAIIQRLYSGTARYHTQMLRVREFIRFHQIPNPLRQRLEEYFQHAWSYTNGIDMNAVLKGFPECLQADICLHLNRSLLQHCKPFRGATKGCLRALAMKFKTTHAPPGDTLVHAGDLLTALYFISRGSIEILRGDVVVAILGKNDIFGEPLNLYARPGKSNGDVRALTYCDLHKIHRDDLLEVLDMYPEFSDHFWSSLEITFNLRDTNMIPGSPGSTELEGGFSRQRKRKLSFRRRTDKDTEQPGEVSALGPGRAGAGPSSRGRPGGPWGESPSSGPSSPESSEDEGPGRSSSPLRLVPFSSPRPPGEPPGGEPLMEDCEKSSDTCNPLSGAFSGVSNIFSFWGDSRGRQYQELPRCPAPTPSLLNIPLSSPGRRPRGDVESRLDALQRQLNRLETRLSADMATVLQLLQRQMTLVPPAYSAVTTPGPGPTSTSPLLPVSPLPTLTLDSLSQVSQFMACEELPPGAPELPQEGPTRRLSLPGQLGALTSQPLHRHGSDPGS

Structure (SMILES)	hERG current change (%, negative = inhibition) at 10uM [%]
Cn1c(=O)[nH]c(=O)c2c1nc(N1CCCCC1)n2CC(O)COc1ccc([N+](=O)[O-])cc1 (stereo not drawn)	-69.8
c1ccc(CCN(Cc2ccccc2)Cc2nc(C3CC3)no2)cc1	10.2
COc1ccc(CN2CCNC(=O)C2CC(=O)NCc2cn[nH]c2-c2ccccc2)c(F)c1 (stereo not drawn)	-1.07
Cc1cc(=O)oc2cc(OCC(=O)N/N=C/c3ccccc3O)ccc12	23.9
Cn1cc(CN2CCC(C(O)CCc3ccccc3)CC2)c(-c2ccccc2F)n1 (stereo not drawn)	-71.3
Cc1ccccc1C(=O)N1CCC(C(=O)Nc2ccccc2N2CCCC2)CC1	-0.721
CCOC(=O)N1CCC(c2cc(=O)n3[nH]cc(C(=O)OC)c3n2)CC1	9.34
Cc1ccc2nsnc2c1S(=O)(=O)Nc1ccccc1C(=O)O	-7.06
Cc1ccc(C(=O)OCC(=O)N2CCCC2)cc1	-2.99
COC(=O)Cn1nc(-c2ccccc2)c2cc(Cl)ccc21	-0.627
CC(Nc1ccccc1)c1cccnc1 (stereo not drawn)	-49.1
CCOc1cc(C(=O)Nc2ccc([N+](=O)[O-])cn2)cc(OCC)c1OCC	-29
CCn1nc(C)c(CNC(=O)C2CCC(=O)N(CCc3ccc(Cl)cc3)C2)c1C (stereo not drawn)	-21.6
CC1CCCN(C(=O)Cc2cn(Cc3cccc(Cl)c3)c3ccccc23)C1 (stereo not drawn)	-5.42
CN1CC(=O)N(CC(=O)Nc2ccc(Cl)c(C(F)(F)F)c2)C1=O	8.97
Br.CCCCCN1C2=NCCN2c2ccccc21	-71.4
CCc1ccc(OCC(O)CN2CCN(c3ccccc3)CC2)cc1.Cl (stereo not drawn)	-60.3
CSCC(=O)NC1CCCc2c1cnn2-c1cc(F)cc(F)c1 (stereo not drawn)	-12.6
Cc1ccc([C@@H]2C[C@H]3CN(Cc4cccc(Cl)c4)C(=O)[C@]34CCCN24)o1	-34.3
CCOc1cc(CNCCc2ccc(S(N)(=O)=O)cc2)ccc1OCc1ccccc1.Cl	-55.9
COc1cc(NC(=O)CSc2nnnn2-c2ccccc2)cc(OC)c1OC	-0.308

Structure (SMILES)	hERG current change (%, negative = inhibition) at 10uM [%]
CCCC1(c2ccccc2)NC(=O)N(CC(=O)Nc2cc(S(=O)(=O)N3CCOCC3)ccc2Cl)C1=O (stereo not drawn)	-22.6
Cc1nn2c(NCCOCCO)c3c(nc2c1-c1ccccc1)CCCC3	-74.2
O=C(Cn1c(=O)n(-c2cccc(Cl)c2)c(=O)n1CC(=O)N1CCCCC1)N1CCCCC1	4.64
CC(C)(C)OC(=O)N1CCC(c2cc(-c3cccs3)n[nH]2)CC1	-1.2
O=C(Cc1ccccc1)NNC(=O)c1ccccc1C(=O)O	-5.66
Cc1cccc(NC(=O)NCC2CC2)c1	4.74
Cn1cnnc1SCC(=O)NCCC(c1ccccc1)c1ccccc1	7.79
CN1CCc2nc(N)c(C#N)c(-c3ccccc3)c2C1	-7.5
COc1cc(S(=O)(=O)NCCCn2ccnc2)ccc1Cl	7.94
CC(C)C[C@H](NC(=O)C1CC(=O)N(c2ccc3c(c2)OCO3)C1)C(=O)NC1CCCCC1 (stereo partly drawn)	22.4
COCCNC(=O)c1cccc(OC2CCN(Cc3ccccc3OC(F)F)CC2)c1	2.5
CN(C)CCCNC(=O)CC(c1ccc(F)cc1)c1ccco1 (stereo not drawn)	-37.3
CCCCOC(=O)c1ccc(NC(=O)C(=O)NCCN(C)C)cc1	-28.9
O=C(O)c1ccn[nH]1	-0.906
Cc1cc(C(=O)NN)c(C)o1	10.3
O=C(NCc1csc2ccccc12)Nc1cc(Cl)cc(Cl)c1	13.6
CS(=O)(=O)c1ccc2nc(NC(=O)CN3CCN(Cc4ccccc4)CC3)sc2c1	-39.8
CN(Cc1ccccc1)C(=O)c1nc[nH]c1C(=O)N1CCN(C(=O)OC(C)(C)C)CC1	11.2
CC(C(=O)Nc1ccc(Br)cc1C(=O)c1ccccc1)N1CCOCC1 (stereo not drawn)	-58.6
CC(=O)N1CCC(=NNC(=O)c2cc3ccccc3cc2O)CC1	16.8
O=C(O)c1ccc(CSc2nnc(-c3ccco3)o2)cc1	2.07
